About 64,000 (15%) of roughly 420,000 compounds were called active. About 27% were inconclusive and are not listed. The call rests on the fitted dose curve; in most records, active means well fitted inhibition curve with a large enough effect; inconclusive means small, poorly fitted or top-dose-only effect; inactive means flat fitted curve, though single readings scatter. Only a sample is shown.
test: qHTS for Inhibitors of human tyrosyl-DNA phosphodiesterase 1 (TDP1): qHTS in cells in absence of CPT; settings: DT40 Tdp1-/- hTDP1 cells, no CPT, ATP luminescence, 48 h; activity change, negative = growth inhibition: at 46.2 µM (top of the series); further: nearly all actives have a fitted effect of over 55% in size
Summary of the method: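 No-CPT arm: Tdp1-/-;hTDP1 DT40 cells (400/well) plus compounds, incubated ≥48 hr at 37 °C. Readout CellTiter-Glo luminescence.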
On the % scale 0 is the no-effect control and ±100 the full control effect; potency means the concentration at half of the fitted maximal effect.

| SMILES | activity change, negative = growth inhibition | Potency |
| --- | --- | --- |
| Cc1ccc(CN2CCC(CNC(=O)c3cnn(-c4ccccc4Cl)c3C3CCN(C(=O)OC(C)(C)C)CC3)CC2)cc1 |  | 4.61 µM (active) |
| CCC(Oc1ccccc1)C(=O)OCC(=O)Nc1c(C)nn(-c2ccccc2)c1C (stereo unspecified) | -13.4% (inactive) |  |
| CCC(=O)Nc1cccc(NC(=O)CSc2nnnn2C2CCCC2)c1 | -14.2% (inactive) |  |
| CCS(=O)(=O)N1CCC(n2c(C)nc3cccnc32)CC1 | -0.165% (inactive) |  |
| O=[N+]([O-])c1cc(-c2nc(-c3ccccc3)no2)ccc1NCc1ccco1 | -21.4% (inactive) |  |
| CC(C)CC(=O)Nc1cc(C(F)(F)F)ccc1N1CCOCC1 | -14.8% (inactive) |  |
| COc1ccc(S(=O)(=O)N2CCOCC2)cc1C(=O)Nc1nc2ccccc2s1 | -18.8% (inactive) |  |
| Cc1cc(C(=O)OCC(=O)Nc2ccccc2Cl)c(C)o1 | -1.32% (inactive) |  |
| COc1ccc(Oc2ncc3nc(-c4ccc(F)cc4)c(=O)n(C)c3n2)cc1 | -9.75% (inactive) |  |
| Nc1ncc(-c2cc3ccccc3oc2=O)s1 | -14.1% (inactive) |  |
| CCN(CC)c1ccc(NC(=O)Cn2nc3c(cc2=O)CCCC3)c(C)c1 | -5.62% (inactive) |  |
| CS(=O)(=O)N1CCC2(CC1)CN(Cc1cc(C(F)(F)F)cc(C(F)(F)F)c1)C2 | 0.577% (inactive) |  |
| CCc1nnc(NC(=O)CSc2nc(SC)ns2)s1 | -24.6% (inactive) |  |
| CCC1Sc2ccc(S(=O)(=O)CCC(=O)NCc3cccs3)cc2NC1=O (stereo unspecified) |  | 14.6 µM (active) |
| Cc1ccc(OCC(=O)NC(C)c2ccccc2)c([N+](=O)[O-])n1 (stereo unspecified) | -5.01% (inactive) |  |
| CC(=O)Nc1ccc(S(=O)(=O)N2CCSCC2)cc1 | -22.9% (inactive) |  |
| CCN1C(=NCC(C)C)N[C@@H](CCc2ccccc2)[C@H](C(=O)NCC(C)C)[C@H]1C |  | 13 µM (active) |
| CSc1ccccc1OCc1cc(C(=O)N2C[C@H]3CC[C@H]2C3)no1 | -22% (inactive) |  |
| CCCCN(CC)CCCNC(=O)CS(=O)(=O)Cc1nc(-c2cccc(OC)c2)oc1C | 3.46% (inactive) |  |
| CC(Oc1ccc(F)cc1)C(=O)N1CCN(c2ncccn2)CC1 (stereo unspecified) | 1.97% (inactive) |  |
| Cc1ccc(SC(CC(=O)c2ccc(C(C)(C)C)cc2)C(=O)O)cc1 (stereo unspecified) |  | 2.91 µM (active) |
| CC1CCCCC1NC(=O)Cn1cnc2c1c(=O)n(C)c(=O)n2C (stereo unspecified) | 2.55% (inactive) |  |
| CC(=O)Nc1cc(-c2ccc(N3CCN(C)CC3)cc2)cn2c(-c3ccc(F)cc3)cnc12 |  | 4.61 µM (active) |
| O=C(CSc1nnc(-c2ccncc2)o1)NCc1ccc(Cl)cc1 | -3.3% (inactive) |  |

| SMILES | activity change, negative = growth inhibition | Potency |
| --- | --- | --- |
| Cc1cccc(-n2ncc(Cl)c(Cl)c2=O)c1 |  | 4.11 µM (active) |
| O=C(CC1CCCCC1)NCc1ccco1 | -7.57% (inactive) |  |
| CCOc1c(N2CCCCC2)c(=O)c1=O | -12.1% (inactive) |  |
| CS(=O)(=O)c1ccc(C(=O)NNC(=O)c2cccs2)cc1 | 16.7% (inactive) |  |
| Brc1cc(Br)c(Oc2cc(Br)c(Br)cc2Br)cc1Br | -18.6% (inactive) |  |
| O=P(c1cccs1)(c1cccs1)c1cccs1 | -0.74% (inactive) |  |
| CCOC(=O)c1c(NC(=O)c2cc(CC)on2)sc(C(C)=O)c1C | 4.96% (inactive) |  |
| CC(=O)c1c(C)n(-c2ccc(C)cc2)c2ccc(O)cc12 | -15.7% (inactive) |  |
| CCOc1ccc(C2C(C#N)=C(N)N(N(C)C)C3=C2C(=O)CCC3)cc1 (stereo unspecified) | 5.03% (inactive) |  |
| CCOC(=O)C1CCN(C(=O)CC2C(=O)N(Cc3ccccc3)C(C)c3nc4ccccc4n32)CC1 (stereo unspecified) | -12.5% (inactive) |  |
| CCCC1CC(C)(C(=O)Cn2[nH]c(=O)ccc2=O)OC1=O (stereo unspecified) | -8.19% (inactive) |  |
| CC(=O)N1c2ccc(S(=O)(=O)N(C)CC(=O)N(C)Cc3ccccc3)cc2CC1C (stereo unspecified) | -9.56% (inactive) |  |
| CC(=O)c1ccc(S(=O)(=O)NC2CC(=O)N(c3ccc4c(c3)OCCO4)C2)cc1 (stereo unspecified) | -14.5% (inactive) |  |
| O=C(O)CC1=C(Nc2ccccc2)C(=O)N(c2ccccc2)C1c1ccc(Cl)cc1 (stereo unspecified) |  | inactive |
| COc1ccc(-n2ncc3c(N4CCCc5ccccc54)ncnc32)cc1 | -29.4% (inactive) |  |
| CCNC(=O)NNC(=O)C1CC(c2cccs2)=NO1 (stereo unspecified) | 1.39% (inactive) |  |
| COc1ccc(C(CC(=O)Nc2ccc(C)cc2)NC(=O)C(F)(F)F)cc1 (stereo unspecified) | -1.65% (inactive) |  |
| CC(C)NC(=O)C(=O)NCCN1CCN(S(=O)(=O)c2ccc(Cl)cc2)CC1 | -1.35% (inactive) |  |
| CC(C)N(C(=O)COC(=O)c1ccccc1C(=O)N1CCN(c2ccc(F)cc2)CC1)C(C)C | -23.6% (inactive) |  |
| OCC[C@H]1C[C@@H](O)[C@H](O)[C@]2(OCCCc3ccccc32)O1 | -26.6% (inactive) |  |
| COc1ccc(NC(=S)N2CCC(NC(=O)c3cccc(F)c3)CC2)cc1 | -22.5% (inactive) |  |
| CSc1ccc(CN2CCC2(C)C(=O)Nc2ccc(C)c(O)c2)cc1 (stereo unspecified) |  | 18.4 µM (active) |
| COc1ccc(CCN2C(=O)C3CC=C(C)CC3C2=O)cc1OC (stereo unspecified) | -29.3% (inactive) |  |
| COc1ccc(/C=C/C(=O)Nc2ccc(C34CC5CC(CC(O)(C5)C3)C4)cc2)cc1OC |  | 1.3 µM (active) |

| SMILES | activity change, negative = growth inhibition | Potency |
| --- | --- | --- |
| Cc1c(S(=O)(=O)NCc2ccccc2)c(=O)n(C)c(=O)n1C | 11.6% (inactive) |  |
| COc1ccc(C(CNC(=O)c2cccnc2SC)N2CCOCC2)cc1 (stereo unspecified) | -21.2% (inactive) |  |
| Cn1nc(C(C)(C)C)c(NC(=O)c2sccc2Cl)c1C(C)(C)C | -23.7% (inactive) |  |
| COc1ccc(-c2cc(C(F)(F)F)n3nc(C(=O)N4CCOCC4)c(Cl)c3n2)cc1 |  | 29.1 µM (active) |
| COc1ccc(/C=C/c2c(-c3cccc(C)c3)oc3ccc(-c4ccc5c(c4)OCO5)cc23)cc1 | -6.57% (inactive) |  |
| COc1ccc(C(C)=O)cc1COC(=O)Cn1cnc2ccccc2c1=O | -0.295% (inactive) |  |
| CCCOc1ccc(C(=O)C(CCC(CNCC)C(=O)c2ccc(OCCC)cc2)CNCC)cc1 (stereo unspecified) |  | 0.92 µM (active) |
| COc1ccc(CCNC(=O)COC(=O)C2CC2C)cc1 (stereo unspecified) | -13.2% (inactive) |  |
| COC(=O)C1=C(C)N(c2ccc(C)cc2)/C(=C/c2ccc(O)cc2)C1=O |  | 20.6 µM (active) |
| CCC1=[N+]([O-])C(C)(/C(C)=N\O)N(O)C1(C)C (stereo unspecified) | 4.6% (inactive) |  |
| CC12CCC(C(=O)N(CCC#N)CCC#N)(CC1=O)C2(C)C (stereo unspecified) | -4.04% (inactive) |  |
| COc1cccc(-n2c(SCC(=O)NC3CCCCC3)nc3n[nH]c(C)c3c2=N)c1 |  | 18.4 µM (active) |
| C=CCn1c(CNC(=O)c2ccco2)nnc1SCC(=O)c1ccc(OC)cc1 | -17.9% (inactive) |  |
| CCNC(=O)C1CCCN(C(=O)c2ccc(OC)cc2OC)CC1 (stereo unspecified) | -2.02% (inactive) |  |
| Cc1[nH]c2c(C(=O)N3CCCC(CCC(=O)NCc4ccccc4F)C3)cccc2c1C (stereo unspecified) |  | 20.6 µM (active) |
| CCCCCn1c(=O)[nH]c2cc(C(=O)NCCCN3CCCCC3C)ccc2c1=O (stereo unspecified) | -29.4% (inactive) |  |
| Cc1ccc2c(c1)N(CC(=O)NCCc1ccc(Cl)cc1)C(=O)c1cccnc1O2 |  | 1.16 µM (active) |
| Nc1nnc(SCCN2C(=O)c3ccccc3S2(=O)=O)s1 | -19.8% (inactive) |  |
| COc1cccc(C(c2c(O)cc(C)n(Cc3ccco3)c2=O)N2CCN(c3ccccc3)CC2)c1 (stereo unspecified) | -20% (inactive) |  |
| Cc1noc(/C=C/N(C)C)c1S(=O)(=O)N1CCCC(C(=O)NCc2ccco2)C1 (stereo unspecified) | 1.87% (inactive) |  |
| O=C(NCCc1c[nH]c2ccccc12)C1CCN(Cc2ccc(Br)cc2)CC1 |  | 16.4 µM (active) |
| CC(=O)c1ccc(NC(=S)N(Cc2ccccc2)C(C)C2CC2)cc1 (stereo unspecified) | -18.9% (inactive) |  |
| CN(C)c1ccc(/C=C/C(=O)c2ccc(C(C)(C)C)cc2)cc1[N+](=O)[O-] |  | 23.1 µM (active) |
| COc1ccc(N2C(=O)CC(N3CCC(C(N)=O)CC3)C2=O)cc1 (stereo unspecified) | -2.52% (inactive) |  |

| SMILES | activity change, negative = growth inhibition | Potency |
| --- | --- | --- |
| COc1ccc(NC(=O)CN2C(=O)CSC2=O)cc1 | 1.73% (inactive) |  |
| CCCCCCCC[n+]1cccc(C(=O)N2c3c(nc(N)[nH]c3=O)NC(C)C2C)c1 (stereo unspecified) | -7.83% (inactive) |  |
| COc1ccc(NC(=S)N2CCc3cc(OC)c(OC)cc3C2)cc1 | -5.78% (inactive) |  |
| CCOc1ccc(C(=O)Nc2cccc(SC)c2)cc1 |  | 9.2 µM (active) |
| COC(=O)/C(C#N)=C/c1occc1C | 0.245% (inactive) |  |
| CCCC[C@H]1COCCS(=O)(=O)N1Cc1cccc(Cl)c1 | -19.5% (inactive) |  |
| CCC(C(=O)N1CCOCC1)n1c(C(=O)OC)cc2occc21 (stereo unspecified) | 1.19% (inactive) |  |
| Cc1cc(C(=O)CSc2nc(N)cc(=O)[nH]2)c(C)n1CCc1ccc(Cl)cc1 |  | 16.4 µM (active) |
| O=C(COC(=O)c1ccc(F)cc1)NCCCc1ccccc1 | 16.5% (inactive) |  |
| O=C(NCCN1CCOCC1)c1c(F)c(F)c(F)c(F)c1F | 16.8% (inactive) |  |
| COc1ccc(Cn2c(=O)oc3ccccc32)cc1 | -21.5% (inactive) |  |
| O=C(Cn1cc(C(=O)c2cccs2)c2ccccc21)NCc1cccs1 | -28.4% (inactive) |  |
| COC(=O)c1nc(NC(=O)c2ccc(F)cc2)n[nH]1 | -20.9% (inactive) |  |
| CC(C)N(Cc1nc(-c2ccc3c(c2)OCO3)no1)CC1CCC(=O)N1 (stereo unspecified) | 8.55% (inactive) |  |
| CCn1c(SCC(=O)Nc2ccc(Br)cc2)nc2sc3c(c2c1=O)CCN(C)C3 | -1.28% (inactive) |  |
| CCN(CC)S(=O)(=O)c1cccc(-c2n[nH]c(=S)n2/N=C/c2ccc(C(=O)OC)cc2)c1 | -12.8% (inactive) |  |
| O=C(NCCS(=O)(=O)c1ccc(Br)cc1)c1ccccc1Cl | -2.05% (inactive) |  |
| C=CCOC(=O)C1=C[C@@H](c2ccccc2)C[C@@H](OCc2ccc(CO)cc2)O1 | -21.2% (inactive) |  |
| O=C(NCC1CC1)c1onc(CSc2ccccc2)c1C(=O)NCC1CC1 |  | 20.6 µM (active) |
| O=C(COC(=O)C1CCCCC1)Nc1ccc([N+](=O)[O-])cc1 | -8.96% (inactive) |  |
| COC(=O)c1cccc(NC(=O)CSc2nc(C)cc(=O)[nH]2)c1 | 1.31% (inactive) |  |
| CC1(c2ccccc2Cl)NC(=O)N(CC(=O)NC(=O)NCc2ccco2)C1=O (stereo unspecified) | -5.22% (inactive) |  |
| Cc1cc(C)n2nc(C(=O)N3CCN(Cc4ccc5c(c4)OCO5)CC3)nc2n1 | -14.8% (inactive) |  |
| COc1cccc(/C=C/C(=O)OCC(=O)N2CCN(c3ccccc3)CC2)c1 | -8.54% (inactive) |  |
